Rows were chosen to be rich in hits. Some 6.7% of all compounds tested hit in one or more screens of this group.
BoNT F protease = BoNT/F light chain protease inhibitors, primary screen, biochemical, flow cytometry, MLPCN library. Botulinum neurotoxin type F light chain protease (Clostridium botulinum). inhibition, % at 10 µM. 360,000 tested, 0.22% active. Multiplex microsphere protease cleavage assay; in the data active = inhibition above about 35%, passing the limit was not always enough; inconclusive = no clear call, values can overlap the other calls; note: plate controls were buffer without enzyme for full effect and enzyme alone for no effect
Mtb FBA inh = Mtb FBA enzyme inhibitors, primary screen, biochemical, fluorescence, strain H37Rv; Fructose-bisphosphate aldolase (Mycobacterium tuberculosis (strain ATCC 25618 / H37Rv)), …; purified M. tuberculosis FBA, fluorescence read-out; inhibition, % at 1 µM; 360,000 tested, 2.3% active; in the data active = inhibition above about 27%;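 note: 0% = vehicle and 100% = reference inhibitor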
Anthrax LF prot = Bacillus anthracis LF protease inhibitors, primary screen, biochemical, multiplex microsphere, MLPCN library | multiplex microsphere protease cleavage assay | 360,000 tested, 0.12% active | inhibition, % at 10 µM | Lethal factor (Bacillus anthracis), P15917 | AID 588501, 2011; note: plate controls were buffer without enzyme for full effect and enzyme alone for no effect
Target sequence (P15917 whole entry, looked up): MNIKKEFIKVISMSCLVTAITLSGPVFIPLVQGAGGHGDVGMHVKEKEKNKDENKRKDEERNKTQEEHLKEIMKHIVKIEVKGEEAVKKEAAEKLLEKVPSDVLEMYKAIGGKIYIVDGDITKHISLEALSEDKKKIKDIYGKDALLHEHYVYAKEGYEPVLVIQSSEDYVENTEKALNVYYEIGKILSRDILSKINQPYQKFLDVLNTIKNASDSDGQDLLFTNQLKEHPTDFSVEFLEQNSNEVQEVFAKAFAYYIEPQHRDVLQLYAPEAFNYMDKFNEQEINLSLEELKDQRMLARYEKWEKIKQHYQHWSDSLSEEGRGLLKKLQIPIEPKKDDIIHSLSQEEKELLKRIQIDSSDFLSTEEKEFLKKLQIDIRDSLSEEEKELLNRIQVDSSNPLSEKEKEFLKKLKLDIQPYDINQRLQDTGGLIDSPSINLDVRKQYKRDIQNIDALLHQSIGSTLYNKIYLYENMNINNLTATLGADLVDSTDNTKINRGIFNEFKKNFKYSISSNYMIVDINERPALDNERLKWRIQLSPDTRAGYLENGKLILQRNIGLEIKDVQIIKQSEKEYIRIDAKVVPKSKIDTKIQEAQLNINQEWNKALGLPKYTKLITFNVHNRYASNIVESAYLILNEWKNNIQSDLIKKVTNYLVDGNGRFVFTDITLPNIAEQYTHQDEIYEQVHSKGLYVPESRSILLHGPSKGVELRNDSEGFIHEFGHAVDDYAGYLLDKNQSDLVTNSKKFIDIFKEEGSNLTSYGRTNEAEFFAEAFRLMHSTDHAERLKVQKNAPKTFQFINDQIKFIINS
BoNT-A LC inh2 = BoNT/A light chain protease inhibitors, primary screen, biochemical, flow cytometry, MLPCN library; Botulinum neurotoxin type A light chain protease (Clostridium botulinum A str. ATCC 3502); multiplex microsphere protease substrate cleavage; inhibition, % at 10 µM; 360,000 tested, 0.17% active; note: plate controls were buffer without enzyme for full effect and enzyme alone for no effect
Bead autofluor = flagged as autofluorescent in microsphere protease counterscreen; compound autofluorescence counterscreen, microsphere flow cytometry; hits give high values; fluorescence intensity (test concentration not listed); 360,000 tested, 3.1% active; in the data active = fluorescence intensity above about 16000; inconclusive = no clear call, values can overlap the other calls
GDH-TPI counter-1 = GDH-TPI coupling enzyme inhibitors, primary screen, artefact control for M. tuberculosis FBA inhibitor project, biochemical, absorbance, full deck. inhibition, % at 4.8 µM. AID 588335, 2011. 360,000 tested, 1.2% active. GDH-TPI coupled enzyme counterscreen, NADH absorbance; in the data active = inhibition above about 30%;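 note: 0% = DMSO wells and 100% = wells lacking the enzyme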
Mtb FBA inh conf = M. tuberculosis aldolase blockers, biochemical, fluorescence, strain H37Rv, confirmation. 5,600 tested, 78% active. inhibition, % at 1 µM. AID 651616, 2012. purified M. tuberculosis FBA, fluorescence read-out. shares compounds with Mtb FBA inh; in the data active = inhibition above about 27%;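 note: 0% = vehicle wells and 100% = reference inhibitor wells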
GDH-TPI counter-2 = GDH-TPI coupling enzyme inhibitors, artefact control for M. tuberculosis FBA inhibitor project, biochemical, fluorescence, high throughput; GDH-TPI coupled enzyme counterscreen; 5,600 tested, 81% active; shares compounds with Mtb FBA inh; inhibition, % at 1 µM; AID 652141, 2013; in the data active = inhibition above about 10%
GDH-TPI DR = GDH-TPI coupling enzyme inhibitors, dose response, artefact control for M. tuberculosis FBA inhibitor project, biochemical, fluorescence, IC50 | shares compounds with Mtb FBA inh | GDH-TPI coupled enzyme assay, artifact counterscreen | IC50, µM | 170 tested, 79% active | AID 652145, 2013; call rule not given here
* marks the source's active call; other numbers are inactive results; u = inconclusive; x = not tested or not shown; + = active, no number. Cut-off read from the data, not from the text of the source, unless noted: active = inhibition above about 30%; inconclusive = no clear call, values can overlap the other calls; inactive = below that.

SMILES	BoNT F protease	Mtb FBA inh	Anthrax LF prot	BoNT-A LC inh2	Bead autofluor	GDH-TPI counter-1	Mtb FBA inh conf	GDH-TPI counter-2	others
Cc1ccc(/C=C\c2nccc3c2[nH]c2ccccc23)cc1	3	86*	-1	6	4857	1	174*	135*
CCOC(=O)c1cc(-c2ccccc2)sc1NC(=O)COC	-7	4	-5	0	3591	-15	x	x
Cc1cc(-c2nc3ncccc3o2)ccc1NC(=S)NC(=O)c1ccco1	7	33*	0	2	2257	11	39*	32*
CNc1cnc(-c2ccsc2)cn1	0	88*	-2	0	3395	9	134*	110*
CN(C)CCCn1c(=O)n(C2CCCCC2)c(=O)c2c3c(sc21)CCCCC3	-4	3	-10	-2	3517	5	x	x
CCCCc1cc(=O)oc2cc(C)cc(OCC(=O)N3CCC(C(=O)O)(c4ccccc4)CC3)c12	-6	62*	-7	0	4268	10	52*	34*
Cc1nc2ccc(C(=O)O)cc2c2c1CC(C)S2 (stereo unspecified)	1	61*	-1	0	2499	3	44*	30*
S=C(c1ccc(OCc2ccccc2)cc1)N1CCCC1	-2	30*	-4	2	3049	10	12	0	GDH-TPI DR=>10
CCCNC(=O)c1c(N)n(CC2CCCO2)c2nc3ccccc3nc12 (stereo unspecified)	-8	99*	2	7	10001	15	101*	79*
CC(=O)N1CCc2cc(S(=O)(=O)N3c4ccccc4CC3C)ccc21 (stereo unspecified)	-8	0	2	0	11264	-7	x	x
CCCCn1c(=O)c(-c2ccccc2)c(O)c2ccccc21	0	31*	0	0	4433	0	112*	92*
O=C(CCC(=O)Nc1ccccc1)NNC(=O)c1ccccc1Cl	-2	-1	4	0	4272	0	x	x
CCCCCOC(=O)C1C(c2ccccc2)C(C(=O)O)C1c1ccccc1 (stereo unspecified)	-1	-3	2	0	2668	-5	x	x
Cc1ccccc1-n1nc(C)c2c(C(=O)NN)cc(-c3ccncc3)nc21	1	2	-4	0	3226	8	x	x
CCCCCCCNC(=O)COc1ccc2c(c1)C(=O)CC(C)(C)O2	0	43*	-2	0	10834	2	56*	56*
CC(O)(c1ccc(F)c(F)c1)c1nc(-c2cc(F)cc(F)c2)cs1 (stereo unspecified)	0	-3	-3	0	3908	15	x	x
CC1(c2nnc(-c3ccncc3)o2)CC(c2ccc(Cl)cc2)=NO1 (stereo unspecified)	-10	0	-2	0	3455	6	x	x
COc1ccc(C(=O)NC2CCCc3c2cnn3-c2ccccc2F)o1 (stereo unspecified)	-1	-1	-6	-1	5738	7	x	x
COc1ccc(NC(=O)CN(C)C(=O)c2ccc(NS(=O)(=O)c3ccc(C)c([N+](=O)[O-])c3)cc2)cc1	-245	1	-38	-180	u	6	x	x
CC(=O)OC[C@@H]1CN(Cc2ccccc2)C[C@H](n2cnc3c(N4CCCC4)ncnc32)O1	-5	-3	-2	0	3781	3	x	x
O=C(O)c1ccc(CSc2nnc(-c3ccccc3Br)o2)cc1	u	2	-17	-10	4729	-4	x	x
CCc1cccc(CC)c1NC(=S)Nc1cccc(Cl)c1Cl	-2	0	-11	0	5862	7	x	x
N=c1c(C(=O)NCc2ccco2)cc2c(=O)n3ccccc3nc2n1Cc1ccc(Cl)cc1	-2	44*	4	7	u	13	113*	87*
O=C(Nc1ccc(-c2nc3c(ccc4ccccc43)o2)cc1)c1ccco1	0	54*	2	2	15745	48*	107*	103*
Cc1c2cnccc2c(C)c2c1oc1ccccc12	-19	43*	-1	-1	3344	3	115*	94*
SMILES	BoNT F protease	Mtb FBA inh	Anthrax LF prot	BoNT-A LC inh2	Bead autofluor	GDH-TPI counter-1	Mtb FBA inh conf	GDH-TPI counter-2	others
Cc1ccc(S(=O)(=O)c2cc3c(=O)n4ccccc4nc3n(Cc3ccco3)c2=N)cc1	5	87*	3	u	20456*	35*	+	+
COc1cc2cc(C(=O)NCCc3c[nH]c4ccccc34)c(N)nc2cc1OC	1	x	1	-1	4863	x	x	x
FC(F)(F)c1cc(-c2ccccc2)nc2ncnn12	4	34*	-3	0	10816	1	0	-3
COc1ccccc1-c1nc(-c2cccc(C)c2)no1	0	81*	0	0	4648	1	76*	54*
CC1N(C)c2cccc3cccc(c23)N1C	-16	103*	-13	-2	10973	3	196*	128*
CCCCc1cc(=O)oc2cc(C)cc(OCC(=O)Nc3cccnc3)c12	5	19	-1	1	5081	11	x	x
CC(C)N1CCC(NC(=O)Nc2ccc3c(c2)OCO3)CC1	1	-2	0	0	2247	-3	x	x
CC(NC(=O)Cc1c(F)cccc1Cl)C1CCCO1 (stereo unspecified)	-3	2	-1	1	10930	6	x	x
O=S(=O)(c1ccc(Br)cc1)c1nc(-c2ccccc2)oc1NCCN1CCOCC1	6	1	-3	0	4957	10	x	x
Cc1ccc(NC(=O)Nc2cnccn2)c(C)c1	6	5	-6	1	u	8	x	x
O=C1c2cccc3cccc(c23)C(=O)N1Cc1cccnc1	u	41*	4	-2	4572	22	3	0
CC(=O)Nc1cccc(C(=O)N/N=C/c2cccnc2)c1	0	-3	6	0	4271	3	x	x
O=C(OCc1cc(=O)oc2cc(O)ccc12)c1cc(S(=O)(=O)N2CCOCC2)ccc1F	-2	41*	0	1	6221	20	-1	-5
